Hits are enriched below; roughly 4.8% of the tested compounds scored in any of these assays.
APP 5'UTR act: APP 5'UTR luciferase reporter activation | activation, % at 2 µM | hit rate 1% among 190,000 | SH-SY5Y APP 5'UTR luciferase reporter, luminescence; zero percent = DMSO vehicle wells;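 active = activation above a set limit, based on mean plus 3 SD of controls, cut at about 140% in these data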
APP 5UTR inh: APP translation inhibition. hit rate 0.82% among 190,000. AID 1285. SH-SY5Y APP 5'UTR-luciferase reporter, luminescence. inhibition, % at 2 µM;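 active = inhibition above a set limit, derived from the sample mean plus 3 SD, cut at about 45% in these data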
Hsp70 activator: transcriptional activators of Hsp70. AID 1203. HeLa Hsp70 promoter luciferase reporter, luminescence; scaled: vehicle 0, proteasome-inhibitor control 100%. hit rate 0.04% among 200,000. activation, % at 10 µM;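 active = activation above the mean across all tested compounds plus 3 SD, cutoff set per campaign, cut at about 5.5% in these data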
STAT1 act: increases IFN-gamma driven STAT1 reporter signal; NIH 3T3 STAT1-luciferase reporter, luminescence; 100% = IFN-gamma alone, no compound; activation (% of control), % at 5.5 µM; hit rate 2.6% among 200,000; AID 932;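 active = activation above the screen-wide mean activation plus 3 SD, cut at about 130% in these data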
Wee1 stabilizer: inhibitors of human Wee1 degradation; HeLa Luc-Wee1K328M stability, luciferase luminescence; 100% = proteasome inhibitor MG132 effect; hit rate 1.2% among 220,000; reporter increase, % at 5 µM; P30291; AID 1321;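 active = activation above the mean of all tested compounds plus 3 SD, set per screening run, cut at about 8.8% in these data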;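 also: cells exposed to compound for 20 h before luminescence read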
Target sequence (P30291 whole entry K328M): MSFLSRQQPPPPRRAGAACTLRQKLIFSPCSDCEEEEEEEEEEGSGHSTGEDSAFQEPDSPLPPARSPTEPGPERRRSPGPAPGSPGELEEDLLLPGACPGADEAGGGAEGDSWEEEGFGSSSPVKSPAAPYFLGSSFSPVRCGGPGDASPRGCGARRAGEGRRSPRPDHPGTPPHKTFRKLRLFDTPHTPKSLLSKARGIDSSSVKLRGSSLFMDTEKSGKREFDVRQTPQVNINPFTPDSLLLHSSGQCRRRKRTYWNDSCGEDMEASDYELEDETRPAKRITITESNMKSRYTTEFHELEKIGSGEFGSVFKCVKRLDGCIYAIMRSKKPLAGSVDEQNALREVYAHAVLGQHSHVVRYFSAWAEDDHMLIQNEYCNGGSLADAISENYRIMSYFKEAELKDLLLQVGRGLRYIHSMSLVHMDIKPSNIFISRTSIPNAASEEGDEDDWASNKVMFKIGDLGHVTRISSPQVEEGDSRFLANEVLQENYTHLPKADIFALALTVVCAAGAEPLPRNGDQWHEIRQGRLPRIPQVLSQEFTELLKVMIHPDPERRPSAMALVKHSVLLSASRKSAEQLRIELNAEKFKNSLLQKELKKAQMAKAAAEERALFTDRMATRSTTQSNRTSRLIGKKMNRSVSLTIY
NF-kB neuron act: raises NF-kB expression in human neuronal cells. NF-kB reporter expression; active compounds read high. fold change at 12.5 µM. hit rate 1.6% among 190,000. AID 1239; in the data active = fold change above about 3.3
Numbers stand for hits; 0 = inactive; - = not tested or not shown.

SMILES | APP 5'UTR act | APP 5UTR inh | Hsp70 activator | STAT1 act | Wee1 stabilizer | NF-kB neuron act
O=C(CN1C(=O)c2ccccc2S1(=O)=O)Nc1ccc(S(=O)(=O)N2CCCC2)cc1 | 0 | 0 | 0 | 0 | 0 | 0
COc1ccc(CNC(=O)c2ccc(S(=O)(=O)N3CCCC3)cc2)cc1OC | 0 | 52 | 0 | 0 | 0 | 0
CCNc1nc2ccccc2[nH]1 | - | - | 0 | 0 | 9.8 | 0
Cc1ccccc1NC(=O)N1CCCC(c2nc(-c3ccc(C(C)C)cc3)no2)C1 (configuration not stated) | 0 | 0 | 0 | 135 | 0 | 0
O=C(CSc1nnc(NC(=O)Cc2ccccc2)s1)NCc1ccco1 | 0 | 0 | 0 | 0 | 0 | 0
COCC(=O)Nc1ccc([N+](=O)[O-])cc1C | 0 | 0 | 0 | 0 | 0 | 0
CCN(CC)c1ccc(C(=S)NC2CCCCC2)cc1 | 0 | 0 | 0 | 0 | 0 | 0
c1ccc(-c2cnc(-c3cccnc3)o2)cc1 | 0 | 0 | 0 | 135 | 0 | 0
O=C(CN(Cc1ccccc1)C1=NCCS1)c1ccccc1 | 0 | 0 | 0 | 0 | 0 | 0
CC(=O)c1cnc(Nc2cccc(C)c2)s1 | 0 | 0 | 0 | 134 | 0 | 0
Cc1ccc(NC(=O)C2CCCN2C(=O)OC(C)(C)C)cc1C (configuration not stated) | - | - | - | - | 10 | -
COc1cccc2sc(Nc3nnc(-c4ccccc4Cl)o3)nc12 | 0 | 84.7 | 0 | 0 | 0 | 0
O=c1c(Cl)c(N2CCN(c3ccc(F)cc3)CC2)cnn1-c1nc2ccccc2s1 | 0 | 0 | 0 | 140 | 0 | 0
O=C(N/N=C/c1ccc(Br)o1)c1ccc2c(c1)OCCO2 | 0 | 0 | 0 | 130 | 0 | 0
CC(C)c1ccc(Nc2nc(CC(=O)O)cs2)cc1 | 241.8 | 0 | 0 | 0 | 0 | 7.22
CCN(c1ccccc1)c1ncnc2c1cnn2-c1ccccc1 | 0 | 0 | 0 | 131 | 0 | 0
C=CCn1c(SCc2c(C)noc2C)nc2ccccc2c1=O | 0 | 94 | 0 | 0 | 0 | 3.4
CC(C)C(NC(=O)C1CCCCC1)C(=O)Nc1ccc2c(c1)OCCO2 (configuration not stated) | 0 | 0 | 0 | 132 | 0 | 0
O=[N+]([O-])c1ccc(Cc2nnc(-c3ccccc3Cl)o2)cc1 | 166 | 0 | 0 | 0 | 0 | 3.6
COC(CNC(=O)CCc1c(C)nc2c(-c3ccc(F)cc3)c(C)nn2c1C)OC | 0 | 55.0 | 0 | 0 | 0 | 0
CCCCOP(=O)(OCCCC)C(O)c1ccc(N(C)C)cc1 (configuration not stated) | - | - | - | - | 0 | -
O=C(Nc1ccccc1)Nc1ccc(C(=O)N2CCCC2)cc1 | 185.9 | 0 | 0 | 0 | 0 | 0
COc1ccc(-c2cc(=Nc3c(C)n(C)n(-c4ccccc4)c3=O)c3ccccc3o2)cc1 | 0 | 0 | 0 | 142 | 0 | 0
CC1=C(C(=O)Nc2ccccn2)C(c2ccc(Cl)cc2)NC(=S)N1 (configuration not stated) | 0 | 0 | 0 | 0 | 9.9 | 0
COc1cc(N=c2oc3c(C)ncc(CO)c3cc2C(N)=O)cc(OC)c1OC | 0 | 0 | 0 | 0 | 0 | 0
SMILES | APP 5'UTR act | APP 5UTR inh | Hsp70 activator | STAT1 act | Wee1 stabilizer | NF-kB neuron act
Cc1ccc(NC(=O)CSc2nnc(CNC(=O)c3cccs3)o2)cc1 | 0 | 0 | 0 | 0 | 0 | 0
O=C(N/N=C/c1ccc(-c2cccc([N+](=O)[O-])c2)o1)c1ccc([N+](=O)[O-])cc1 | 0 | 0 | 0 | 0 | 9.2 | 0
O=C(N/N=C\c1c(O)ccc2ccccc12)c1ccc(S(=O)(=O)N2CCCCC2)cc1 | 0 | 86 | 0 | 0 | 0 | 0
COc1cc(OC)c(-c2nc3ccccc3s2)cc1OC | 0 | 0 | 0 | 0 | 0 | 0
CC1=C(C(=O)Nc2ccccn2)C(c2ccc(Br)cc2)NC(=S)N1 (configuration not stated) | 0 | 0 | 0 | 0 | 0 | 0
O=C(N/N=C/c1ccc(O)cc1)c1cccc(C(F)(F)F)c1 | 0 | 0 | 0 | 0 | 0 | 0
CC[C@H](C)/C=C(C)/C=C/C1=CC2=CC(=O)[C@]3(C)OC(=O)[C@@H](C(C)=O)[C@@H]3C2=CO1 | 0 | 0 | 0 | 0 | 0 | 3.8
CCc1ccc(N2C(=O)c3sc4nnc(C)c(=O)n4c3C2=O)cc1 | 0 | 0 | 0 | 0 | 0 | 0
O=C(O)c1ncc(-c2ccccc2)cn1 | 0 | 0 | 0 | 0 | 0 | 0
COC(=O)c1sccc1N/N=C/c1cccc(OC)c1O | 180 | 0 | 0 | 0 | 0 | 3.6
CCc1ccc(/C=C/C(=O)c2cc(Br)ccc(=O)c2O)cc1 | 0 | 0 | 0 | 0 | 0 | 0
Cn1cc(Cl)c(C(=O)N/N=C/c2ccc(OS(=O)(=O)c3ccccc3)cc2)n1 | 0 | 0 | 0 | 0 | 0 | 0
Cc1ccc(NS(=O)(=O)c2cc(C(=O)N3CCCC3)ccc2C)cc1C | 0 | 0 | 0 | 0 | 0 | 0
